# Several values for one entry are separate records, joined by “and”; a condition that tells them apart may be missing. Identical values can stand only once. About 79,000 compounds went through this panel and 15% of them were active in at least one assay; those are over-represented in the sample as a whole. Activity calls are given as the source filed them. No stated cut-off is given here; in the data, active means growth inhibition above about 70%; inactive means the rest.
# Assay: NCI Yeast Anticancer Drug Screen. Data for the bub3 strain (AID 167)
# Settings: S. cerevisiae bub3 mutant strain, at 50.0 µM (retest, dose inferred, filed as 5.0), stronger effect = higher value
# Procedure, shortened: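 Growth of a checkpoint-deficient yeast mutant is measured after compound exposure. Values represent inhibition relative to vehicle.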
row,SMILES,growth inhibition
1,NC1=NC2=C(CCCC2)C(c2cccs2)S1 (centres undefined),74% (active)
2,CCC(C)(C)NCCCCCNc1cc(OC)cc2cccnc12,36% (inactive)
3,C/C(=N\NC(=S)Nc1ccc([N+](=O)[O-])cc1)c1nc2ncccc2[nH]1,95% (active)
4,COC(=O)c1ccc(SCC(=O)c2ccc([N+](=O)[O-])o2)cc1,46% (inactive)
5,CCCCCCCCCCCC(=O)OCCOP(=O)(OCC)OCC,97% (active)
6,COc1cccc2c1S(=O)(=O)C(c1ccccc1)=CC2=O,97% (active)
7,CC(C)(C)c1ccc(-n2c3nc(=O)n(-c4ccccc4C(F)(F)F)c(=O)c-3cc3ccccc32)cc1,98% (active)
8,NC(=O)C1C(=O)c2cccc3c2C1(Br)C(Br)CCC3 (centres undefined),99% (active)
9,COC(=O)/C(=C/C=C(c1ccccc1)c1ccccc1)N(C(C)=O)C(C)=O,11% (inactive)
10,COc1cc(C2=NCCO2)cc(OC)c1OC,-79% (inactive)
11,O=C1c2cccc3cc([N+](=O)[O-])cc(c23)C(=O)N1O,64% (inactive)
12,CCOc1ccccc1C(=O)Oc1cccc(C)c1,-6% (inactive)
13,CCNc1cc(N)[n+](CC)c2n[nH]c(/N=C/c3cc(Cl)cc(Cl)c3O)c12,97% (active)
14,CC(=O)OC1=Cc2ccccc2C(c2ccccc2)c2ccccc21 (centres undefined),20% (inactive)
15,CCOC(=O)c1[nH]c(Br)c(-c2ccc(OC)c(OC)c2)c1Br,99% (active)
16,C#C[C@]1(OC(C)=O)CC[C@H]2[C@@H]3CCC4=CC(=O)CC[C@@H]4[C@H]3CC[C@@]21C,13% (inactive)
17,COc1ccc(CC2=CC(=O)C(=O)C=C2C)cc1,21% (inactive)
18,O=C(O)CCC/C(=N\Nc1ccccc1)C(=O)O,98% (active)

row,SMILES,growth inhibition
1,S=c1[nH]c2ccc(Br)cc2c(=S)n1-c1ccccc1,14% (inactive)
2,CC1(C)OC2C(COC(c3ccccc3)(c3ccccc3)c3ccccc3)OC(n3cnc4c(N)ncnc43)C2O1 (centres undefined),92% (active)
3,O=[N+]([O-])c1cnc(F)c(Br)c1,99% (active)
4,C=C(C#N)C(=O)OCC(CC)CC.C=C(C#N)C(=O)OCC(CC)CC.CS(C)=O.CS(C)=O.Nc1c(N=Nc2ccc(-c3ccc(N=Nc4cc(S(=O)(=O)[O-])c5ccccc5c4N)cc3)cc2)cc(S(=O)(=O)[O-])c2ccccc12.[Pt+2],98% (active)
5,CCCCCCCCCCS(=O)(=O)Nc1ccc(C(=O)NN)cc1,82% (active)
6,COC(=O)c1ccc(C)cc1CC1Cc2cc(C)ccc2C1=O (centres undefined),49% (inactive)
7,CCCCCOCC(=O)OC,7% (inactive)
8,COc1ccc(C2c3cc4c(cc3OC(N3CCOCC3)C2C)OCO4)c(OC)c1 (centres undefined),98% (active)
9,COC1/C=C\OC2(C)Oc3c(C)c(O)c4c(c3C2=O)C2=NC(C)(C)N(c3ccccc3)C2=C(NC(=O)/C(C)=C\C=C\C(C)C(O)C(C)C(O)C(C)C(OC(C)=O)C1C)C4=O (centres undefined),69% (inactive)
10,C/C(=C/C(=O)N1c2ccccc2CC1c1c[nH]c2ccccc12)C(=O)O (centres undefined),20% (inactive)
11,CSc1nc(C)c(C(=O)CCN2CCOCC2)s1,92% (active)
12,Cn1c(=S)c2[nH]c(=S)[nH]c2n(C)c1=O,89% (active)
13,CC(C)CCC(C)(C)c1cc(O)ccc1O,98% (active)
14,CCc1c(-c2ccccc2)c(CN2CCCCC2)c2ccccn12,26% (inactive)
15,Clc1ccc(CN2COc3c(ccc4cccnc34)C2)c(Cl)c1,99% (active)
16,Cc1[nH]c2ccccc2c1/C=C1/CCCCCCC1=O,41% (inactive)
17,CCOC(=O)c1ccc(NC(=O)O/N=C(/Cl)CC)cc1,51% (inactive)
18,COC1OC(COC(=O)c2ccccc2)CC1F (centres undefined),26% (inactive)

# Same assay, conditions: S. cerevisiae bub3 mutant strain, at 50.0 µM, stronger effect = higher value
row,SMILES,growth inhibition
1,NC1=NC2=C(CCCC2)C(c2cccs2)S1 (centres undefined),61.7% (inactive)
2,CCC(C)(C)NCCCCCNc1cc(OC)cc2cccnc12,79% (active)
3,C/C(=N\NC(=S)Nc1ccc([N+](=O)[O-])cc1)c1nc2ncccc2[nH]1,75.5% (active)
4,COC(=O)c1ccc(SCC(=O)c2ccc([N+](=O)[O-])o2)cc1,60.4% (inactive)
5,CCCCCCCCCCCC(=O)OCCOP(=O)(OCC)OCC,-9.15% (inactive)
6,COc1cccc2c1S(=O)(=O)C(c1ccccc1)=CC2=O,99.7% (active)
7,CC(C)(C)c1ccc(-n2c3nc(=O)n(-c4ccccc4C(F)(F)F)c(=O)c-3cc3ccccc32)cc1,47.1% (inactive)
8,NC(=O)C1C(=O)c2cccc3c2C1(Br)C(Br)CCC3 (centres undefined),99.2% (active)
9,COC(=O)/C(=C/C=C(c1ccccc1)c1ccccc1)N(C(C)=O)C(C)=O,99.7% (active)
10,COc1cc(C2=NCCO2)cc(OC)c1OC,0.55% (inactive)
11,O=C1c2cccc3cc([N+](=O)[O-])cc(c23)C(=O)N1O,70.5% (active)
12,CCOc1ccccc1C(=O)Oc1cccc(C)c1,11.8% (inactive)
13,CCNc1cc(N)[n+](CC)c2n[nH]c(/N=C/c3cc(Cl)cc(Cl)c3O)c12,90.3% (active)
14,CC(=O)OC1=Cc2ccccc2C(c2ccccc2)c2ccccc21 (centres undefined),14.3% (inactive)
15,CCOC(=O)c1[nH]c(Br)c(-c2ccc(OC)c(OC)c2)c1Br,88% (active)
16,C#C[C@]1(OC(C)=O)CC[C@H]2[C@@H]3CCC4=CC(=O)CC[C@@H]4[C@H]3CC[C@@]21C,93.8% (active)
17,COc1ccc(CC2=CC(=O)C(=O)C=C2C)cc1,38% (inactive)
18,O=C(O)CCC/C(=N\Nc1ccccc1)C(=O)O,99% (active)
19,S=c1[nH]c2ccc(Br)cc2c(=S)n1-c1ccccc1,89.4% (active)

row,SMILES,growth inhibition
1,CC1(C)OC2C(COC(c3ccccc3)(c3ccccc3)c3ccccc3)OC(n3cnc4c(N)ncnc43)C2O1 (centres undefined),48.2% (inactive)
2,O=[N+]([O-])c1cnc(F)c(Br)c1,99.1% (active)
3,C=C(C#N)C(=O)OCC(CC)CC.C=C(C#N)C(=O)OCC(CC)CC.CS(C)=O.CS(C)=O.Nc1c(N=Nc2ccc(-c3ccc(N=Nc4cc(S(=O)(=O)[O-])c5ccccc5c4N)cc3)cc2)cc(S(=O)(=O)[O-])c2ccccc12.[Pt+2],92.9% (active)
4,CCCCCCCCCCS(=O)(=O)Nc1ccc(C(=O)NN)cc1,79% (active)
5,CC(=O)OCC(OC(C)=O)C(OC(C)=O)C(OC(C)=O)C(COC(C)=O)OC(C)=O (centres undefined),0.95% (inactive) and -9.35% (inactive) and 14.6% (inactive)
6,COC(=O)c1ccc(C)cc1CC1Cc2cc(C)ccc2C1=O (centres undefined),64.2% (inactive)
7,CCCCCOCC(=O)OC,-1.3% (inactive)
8,COc1ccc(C2c3cc4c(cc3OC(N3CCOCC3)C2C)OCO4)c(OC)c1 (centres undefined),98% (active)
9,COC1/C=C\OC2(C)Oc3c(C)c(O)c4c(c3C2=O)C2=NC(C)(C)N(c3ccccc3)C2=C(NC(=O)/C(C)=C\C=C\C(C)C(O)C(C)C(O)C(C)C(OC(C)=O)C1C)C4=O (centres undefined),27.9% (inactive)
10,C/C(=C/C(=O)N1c2ccccc2CC1c1c[nH]c2ccccc12)C(=O)O (centres undefined),17.1% (inactive)
11,CSc1nc(C)c(C(=O)CCN2CCOCC2)s1,47.6% (inactive)
12,Cn1c(=S)c2[nH]c(=S)[nH]c2n(C)c1=O,96.7% (active)
13,OCC(O)C(O)C(O)C(O)C(SCc1ccccc1)SCc1ccccc1 (centres undefined),-3.7% (inactive) and -7.25% (inactive) and 2.05% (inactive)
14,CC(C)CCC(C)(C)c1cc(O)ccc1O,98.8% (active)
15,CCc1c(-c2ccccc2)c(CN2CCCCC2)c2ccccn12,-5.5% (inactive)
16,Clc1ccc(CN2COc3c(ccc4cccnc34)C2)c(Cl)c1,99% (active)
17,Cc1[nH]c2ccccc2c1/C=C1/CCCCCCC1=O,93.5% (active)
18,CCOC(=O)c1ccc(NC(=O)O/N=C(/Cl)CC)cc1,63.8% (inactive)
19,COC1OC(COC(=O)c2ccccc2)CC1F (centres undefined),93.3% (active)

# Source: PubChem BioAssay (NCI)
